From PubChem BioAssay
MsrA inhibitor = inhibits bovine methionine sulfoxide reductase A. purified bovine MsrA, absorbance read-out. inhibition, % at 15.5 µM. 360,000 compounds, 0.75% hits. AID 651718;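 further: 0% = vehicle wells with enzyme and 100% = reference inhibitor wells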
HGIII-sPLA2 inh = Blocks human group III sPLA2 activity. AID 743126. inhibition, % at 12.2 µM. 370,000 compounds, 0.56% hits. QFRET BODIPY PC-A2 liposome hydrolysis, fluorescence. Q9NZ20;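 active means inhibition above mean plus 3 SD of compounds lying within the high and low control bounds, cut at about 19% in these data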;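 further: 0% = median of test compound wells and 100% = no enzyme DMSO wells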
Target sequence (Q9NZ20 whole entry, looked up): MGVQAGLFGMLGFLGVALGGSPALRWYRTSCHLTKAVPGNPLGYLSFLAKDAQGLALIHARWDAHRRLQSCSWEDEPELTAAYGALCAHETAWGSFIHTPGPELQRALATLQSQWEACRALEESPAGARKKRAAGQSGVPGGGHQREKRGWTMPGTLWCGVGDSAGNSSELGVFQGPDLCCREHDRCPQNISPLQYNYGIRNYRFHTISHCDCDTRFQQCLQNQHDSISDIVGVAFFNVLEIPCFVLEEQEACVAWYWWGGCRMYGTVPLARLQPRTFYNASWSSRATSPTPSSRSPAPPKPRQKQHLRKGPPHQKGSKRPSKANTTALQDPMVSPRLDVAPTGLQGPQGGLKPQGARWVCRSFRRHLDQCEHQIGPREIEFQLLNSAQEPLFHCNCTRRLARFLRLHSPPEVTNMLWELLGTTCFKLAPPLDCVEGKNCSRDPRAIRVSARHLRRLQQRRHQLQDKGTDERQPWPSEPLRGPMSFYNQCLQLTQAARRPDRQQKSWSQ
rCAG binder = r(CAG) repeat RNA binding; TO-PRO-1 dye displacement fluorescence; 370,000 compounds, 1.3% hits; inhibition, % at 3 µM;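 active means inhibition above the plate cutoff, the mean of all test compounds on that plate plus 3 SD, cut at about 35% in these data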;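 further: 0% = DMSO alone and 100% = 100 µM mitoxantrone as full dye displacement; higher means more dye released from RNA so lower well fluorescence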
bovine MsrA act = activators of bovine methionine sulfoxide reductase A; 360,000 compounds, 0.3% hits; activation, % at 10.6 µM; AID 602163; purified bovine MsrA, absorbance read-out; in the data active means activation above about 7.5%;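 further: 0% = vehicle and 100% = reference activator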
PG9 Ab binder = binds the HIV-1 gp120 antibody PG9; 360,000 compounds, 0.43% hits; inhibition, % at 6.7 µM; TR-FRET gp120-PG9 antibody binding; in the data active means inhibition above about 8.5%
MsrA inh confirm = bovine MsrA inhibition, confirmed. purified bovine MsrA, absorbance read-out. AID 651822. shares compounds with MsrA inhibitor. inhibition, % at 15.5 µM. 2,300 compounds, 41% hits;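 further: coupled to thioredoxin reductase with NADPH and selenocystamine and DMSO as substrate; 0% = vehicle only and 100% = full effect of reference inhibitor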
An asterisk follows results filed as active; . = not tested or not shown. The list is not random: actives were taken first. Their share in the collection is about 3.2%. Unless noted, no stated cut-off is given here; in the data, active means inhibition above about 4.5%; inactive means the rest.

SMILES | MsrA inhibitor | HGIII-sPLA2 inh | rCAG binder | bovine MsrA act | PG9 Ab binder | MsrA inh confirm
C#CCCCN([C@H](C(=O)OC)C(C)C)S(=O)(=O)c1ccccc1Br | . | 3 | 0 | . | . | .
COc1ccc(C(=O)/C=C/Nc2cc(C)on2)c(OC)c1 | 7.4* | -3 | 1 | -2 | 0 | 5.5*
CCCC1CCC2(CC1)CCC2OC(=O)Nc1ccc(F)cc1 (centres undefined) | . | -6 | . | . | . | .
CC(C)(C)C(=O)OC12CCCN(C1)/C(=C/c1ccc(C#N)cc1)C2 (centres undefined) | . | 3 | -5 | . | . | .
COc1cc(C(=O)NN=Cc2ccc(N(C)C)cc2)cc(OC)c1OC | 5.1* | 4 | 5 | -5 | -16 | 5.1*
Cc1c(OCC(=O)N(C)C)ccc2c(-c3ccccc3)cc(=O)oc12 | 18* | 1 | -4 | -6 | -2 | 16*
CCOC(=O)C1CCCN(C(=O)c2cc(-c3ccc(C)cc3)on2)C1 (centres undefined) | 0 | -6 | -6 | -8 | -1 | .
CN(C)N=C1c2cc(S(=O)(=O)N3CCOCC3)ccc2-c2ccc(S(=O)(=O)N3CCOCC3)cc21 | -1 | 5 | 3 | 2 | 0 | .
O=[N+]([O-])c1c(Nc2ccccc2O)cc(N2CCOCC2)c2nonc12 | 18* | -28 | 2 | -6 | -2 | 24*
Cc1ccc(S(=O)(=O)N2CCN(S(=O)(=O)c3ccc(C)cc3)C2)cc1 | 5.5* | -11 | -3 | -5 | -2 | 2
O=Cc1ccc(-c2cccc(C(=O)O)c2)o1 | 4.7* | 2 | -1 | -3 | 0 | 2
Cc1cc(NC(=O)COC(=O)[C@@H]2CCCN2C(=O)c2cccs2)no1 | 1 | 8 | 0 | -1 | 3 | .
CC(Oc1ccc2cc(-c3ccccc3)c(=O)oc2c1)C(=O)NCC1CCC(C(=O)O)CC1 (centres undefined) | 6.3* | 0 | 7 | -10 | 2 | 4
COc1ccccc1/C=C/C=N/NC(=O)c1ccc(=O)n(C)c1 | 8.1* | 14 | 4 | -12 | -12 | 6.9*
O=C(NCc1cccnc1)c1ccc(=O)oc1 | 8.3* | 3 | 2 | -6 | 1 | 8.4*
CC1CCN(c2nc(-c3cccnc3)nc3scc(-c4ccccc4)c23)CC1 | 0 | 2 | 1 | 0 | 1 | .
COc1ccc(C(=O)N/C(=C\c2ccccc2)C(=O)N2CCOCC2)cc1 | 0 | -3 | -2 | -2 | -3 | .
COC(=O)C[C@@H]1CC[C@H]2[C@@H](COc3ccc(NS(=O)(=O)c4ccccc4F)cc3C(=O)N2C)O1 | . | -30 | 1 | . | . | .
Cc1ccsc1/C=N/n1c(-c2ccccc2)n[nH]c1=S | 2 | 12 | 13 | 2 | 2 | .
CN(C)C(=O)COc1ccc2cc(-c3ccccc3)c(=O)oc2c1 | 4.7* | 4 | 2 | -3 | 2 | 3
NS(=O)(=O)c1ccc(N/N=C/c2ccc(C(=O)O)cc2)c([N+](=O)[O-])c1 | 5.1* | 4 | 5 | -6 | -1 | 4.9*
Cc1ccccc1N=C1c2ccccc2C(=O)C1[N+](=O)[O-] (centres undefined) | 5.8* | 4 | 3 | -2 | -2 | 4
C/C(N)=C(/C#N)C(=O)CSc1nc2ccccc2c(=O)n1-c1ccccc1C | 1 | -10 | 4 | -13 | -2 | .
COc1ccc(-c2cc(=O)oc3cc(OCC(=O)NCC4CCC(C(=O)O)CC4)ccc23)cc1 (centres undefined) | 4.9* | 4 | 15 | 4 | -1 | 3
O=c1[nH]ncc(N/N=C\c2ccc(O)cc2O)c1Cl | 6.5* | 0 | 1 | -4 | -5 | 6.2*
SMILES | MsrA inhibitor | HGIII-sPLA2 inh | rCAG binder | bovine MsrA act | PG9 Ab binder | MsrA inh confirm
Oc1ccc(C=NNc2ccccn2)c(O)c1 | 5.1* | -3 | 2 | -1 | -2 | 3
CN(Cc1ccc(F)cc1)C(=O)CN1C(=O)C2(OCCCO2)c2ccccc21 | . | -1 | -2 | . | . | .
CCN(CC)c1ccc(-n2c(O)c(C=C3N=c4ccccc4=N3)sc2=S)cc1 | -2 | 4 | 4 | -2 | 0 | .
O[C@H](COc1ccc(OC(F)(F)F)cc1)CN1CCC(C(O)(c2ccccc2)c2ccccc2)CC1 | . | -12 | 1 | . | . | .
COc1ccc(CCNC(=O)CSc2nc3sc(C(=O)O)c(C)c3c(=O)[nH]2)cc1OC | 2 | 7 | -2 | -3 | -3 | .
COc1ccc(-c2cc(NC=O)c3ncc(-c4cccc(C(=O)NCCN(C)C)c4)n3c2)cc1 | 11* | -4 | 11 | 0 | -2 | 1
CC(=O)OCCn1c(C)[n+](CCOC(C)=O)c2cc(Cl)c(Cl)cc21 | 2 | 3 | -3 | -2 | -1 | .
CN(C)/N=C/c1ccc([N+](=O)[O-])cc1[N+](=O)[O-] | 7.7* | 2 | 1 | -1 | -1 | 3
